KDM5B inhibitor: KDM5B demethylase inhibition; KDM5B demethylase, FDH-coupled NADH fluorescence (FDH is formaldehyde dehydrogenase); Potency, µM (titrated, usually from 57.7 µM), hits mostly inhibitors; 220,000 tested, 2.6% active; AID 1347165; active means well fitted inhibition curve with a large enough effect; further: nearly all actives have a fitted effect of over 70% in size
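KDM5BΔAP (200 nM final) in 50 mM HEPES pH 7.5, 0.01% Tween-20 was preincubated 10 min at RT with compound over a concentration range. Substrate mix (H3K4me3 12.5 µM, α-KG 25 µM, Fe²⁺, ascorbate, NAD⁺, FDH) was added, and NADH fluorescence change over 30 min gave dose-response curves.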
A number is an active result. Only a selection was taken, and hits are over-represented in it overall.

For O=C(NCc1c[nH]c2ncccc12)c1ccncc1 the results were KDM5B inhibitor inactive.
Screening Cc1nc(N2CCCC(C(=O)Nc3cc(F)ccc3F)C2)c2c(C)c(C)oc2n1 (configuration not stated) returned KDM5B inhibitor inactive.
COc1cc2c(cc1OC)C(CNC(=O)C(C)C)N(C(=O)Nc1ccc(C)cc1)CC2 (configuration not stated) was read as KDM5B inhibitor inactive.
For CC(C)(O)CCc1cccc(C(=O)NCCCc2ccccn2)c1 the results were KDM5B inhibitor inactive.
CCc1noc(-c2cn(C3CCN(C(=O)COc4ccccc4)CC3)nn2)n1 was read as KDM5B inhibitor inactive.
For CN1CCN(c2cc(N3CC[C@H](CO)[C@H](O)C3)nc(N)n2)CC1 the results were KDM5B inhibitor inactive.
Screening O=C1COc2ccc(N3CCCC3)nc2CN1Cc1ccccc1 returned KDM5B inhibitor 35.5µM.
COCCNC(=O)c1cc(C2CC2)nc2onc(C3CCNC3)c12 (configuration not stated) was read as KDM5B inhibitor 79µM.
CCC(=O)N(C1CCOCC1)C1CCN(Cc2cccnc2)CC1 was read as KDM5B inhibitor inactive.
Screening CCCCc1ccc(C(=O)Oc2ccc(C(C)=O)cc2)cc1 returned KDM5B inhibitor inactive.
Screening COc1ccc(CN2CCNc3cc(-c4ccnc(C)c4)ncc3C2)cc1 returned KDM5B inhibitor inactive.
CC1(C)NC(=O)N(Cc2coc(-c3ccc(Cl)cc3)n2)C1=O was read as KDM5B inhibitor inactive.
`CNCCN1C(=O)CC[C@H]2CN(c3ncc(Cl)cc3F)CC[C@H]21` gave KDM5B inhibitor 25µM.
COc1ccc(C(=O)C(C)n2cnc3c2c(=O)n(C)c(=O)n3C)cc1 (configuration not stated) was read as KDM5B inhibitor inactive.
COc1ccc(-c2c(NC(=O)C3CCCCC3)oc3ccccc3c2=O)cc1 was read as KDM5B inhibitor inactive.
O=C(CCn1ccn2nc3c(c2c1=O)CCCC3)NCc1ccc(F)cc1 was read as KDM5B inhibitor inactive.
For O=C(c1nc(-c2cccc(C(F)(F)F)c2)c2ccccn12)N1CCOCC1 the results were KDM5B inhibitor 28µM.
Screening CCN(CC)C(=O)c1cccc(NC(=O)Cc2c[nH]c3ccccc23)c1 returned KDM5B inhibitor inactive.
For C#CCNC(=O)C[C@@H]1CCN(C(=O)Nc2cccc(C(=O)OCC)c2)C[C@@H]1CC the results were KDM5B inhibitor 15.8µM.
`O=c1ccc2cc(S(=O)(=O)Oc3ccc4c(=O)c(-c5ccccc5)coc4c3)ccc2o1` gave KDM5B inhibitor inactive.
For Cc1ccc(-n2nc(C)c([C@@H]3C=C[C@@H](NC(=O)NC(C)C)C3)c2C)cc1Cl the results were KDM5B inhibitor inactive.
CC(C)Oc1ccc(CNC(=O)c2noc(-c3ccc[nH]c3=O)n2)cc1 was read as KDM5B inhibitor inactive.
`Cc1cc(N2CCN(c3ccc(F)cc3)CC2)n2nc(Cc3cccc(F)c3)nc2n1` gave KDM5B inhibitor inactive.
Screening CCC(C)N(CC(=O)Nc1cccc(C)c1C)C(=O)CN1CCCC(C(F)(F)F)C1 (configuration not stated) returned KDM5B inhibitor inactive.
`Cc1nn(-c2ccccc2)c(C)c1CN1CCC2(Cc3ccccc3CNC2=O)C1` (configuration not stated) gave KDM5B inhibitor inactive.
`COCc1cccc(-c2ccc3ncn(-c4ccc(F)cc4F)c(=O)c3n2)c1` gave KDM5B inhibitor 32µM.
Screening COc1ccc(OCC(=O)N2CCC(Cc3nc(-c4ccc(OC)cc4)no3)CC2)cc1 returned KDM5B inhibitor inactive.
Screening CCCn1ncc(CNC2CC(=O)N(Cc3ccccc3C(F)(F)F)C2)c1C (configuration not stated) returned KDM5B inhibitor inactive.
`COc1ccc(-n2nc(C3CCN(Cc4ccccc4)CC3)[nH]c2=O)cc1` gave KDM5B inhibitor inactive.
COc1ccc(-c2nc(-c3c(C)noc3C)cc3[nH]c(C)cc23)cn1 was read as KDM5B inhibitor 35µM.
O=[N+]([O-])c1cccc(N/N=C/c2cccc(Br)c2)c1 was read as KDM5B inhibitor inactive.
For CN(C)CCC1CCN(C(=O)Nc2ccccc2C(F)(F)F)CC1 the results were KDM5B inhibitor inactive.
For Cc1cn2nc(C(=O)Nc3ccc(Cl)cc3C)cc2c(N(C)Cc2ccccc2)n1 the results were KDM5B inhibitor inactive.
Cc1cc(Cl)ccc1S(=O)(=O)Nc1cccc(NC(N)=O)c1 was read as KDM5B inhibitor inactive.
`COCC1CCN(c2ncc(C(C)(C)C(=O)O)c(N3CCOCC3)n2)CC1` gave KDM5B inhibitor inactive.
`CCn1nccc1C(=O)NCCC1CCN(C(=O)Nc2cc(F)cc(F)c2)CC1` gave KDM5B inhibitor inactive.
CC(C)=CC(=O)N(C)Cc1ccc(C(=O)NCC(F)(F)F)cc1 was read as KDM5B inhibitor inactive.
For O=C(Cn1nnc2sc3c(c2c1=O)CCCC3)OC1CCCC1 the results were KDM5B inhibitor inactive.
`O=C(Nc1ccccc1)c1cc(S(=O)(=O)N2CCOCC2)ccc1F` gave KDM5B inhibitor inactive.
`O=C(/C=C/c1cc(Br)ccc1F)OC1CCCCC1=O` (configuration not stated) gave KDM5B inhibitor inactive.
Screening Cc1cc(C(=O)OCC(=O)Nc2ccccc2C)c2ccccc2n1 returned KDM5B inhibitor inactive.
`COc1ccccc1CNC(=O)NC(c1ccccc1)c1ccccc1` gave KDM5B inhibitor inactive.
`O=C(Cc1c[nH]c2ncc(-c3ccccc3)cc12)Nc1ccc(Cl)cc1` gave KDM5B inhibitor inactive.
Screening C(#Cc1ccccc1)CSc1nc2ccccc2s1 returned KDM5B inhibitor inactive.
`CC(=O)NC(C)c1cccc([N+](=O)[O-])c1` (configuration not stated) gave KDM5B inhibitor inactive.
CN1CCNc2cc(-c3ccc(N4CCOCC4)cc3)ncc2C1 was read as KDM5B inhibitor 28µM.
O=[S+]([O-])(c1cccs1)N1CCN(c2nc3ncccc3o2)CC1 was read as KDM5B inhibitor inactive.
For O=C(NNC(=O)C1CCCc2ccccc21)c1ccc(F)cc1 (configuration not stated) the results were KDM5B inhibitor inactive.
`O=C(Cn1ccn2nc(-c3ccccc3)c(CO)c2c1=O)Nc1ccc(Cl)cc1` gave KDM5B inhibitor 28µM.
Screening O=C(c1ccc[nH]1)N1CCC(n2cc(-c3nc(-c4ccccc4)no3)nn2)CC1 returned KDM5B inhibitor inactive.
Cc1ccsc1C(=O)N1CCCC(n2cc(-c3nc(C4CC4)no3)nn2)C1 (configuration not stated) was read as KDM5B inhibitor inactive.
Screening Cc1ccc(NC(=O)CCNC(=O)c2ccccc2)cc1S(=O)(=O)N1CCCCC1 returned KDM5B inhibitor inactive.
`CN(C)C[C@@H]1CN(Cc2ccccn2)C[C@H]1NS(=O)(=O)c1cccc(C#N)c1` gave KDM5B inhibitor inactive.
Cc1c(-c2ccccc2F)[nH]c2ccc(CNC(=O)C3CCCN(C(N)=O)C3)cc12 (configuration not stated) was read as KDM5B inhibitor 28µM.
Screening O=C(CCC(=O)c1ccccc1)Nc1ccccc1-c1ccccc1 returned KDM5B inhibitor inactive.

High-throughput results (PubChem BioAssay)
